The whole screen tested about 330,000 compounds, of which about 7,300 (2.2%) were called active.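 How the source made its calls: active means inhibition of at least 40%; inactive means the rest.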 This excerpt belongs to a sample that is enriched for actives.

The nature of the test: growth inhibition of tim10-1 ts yeast – luminescence, uHTS, primary screen (AID 463190).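 Further: mutant grown at 25 °C; 0% = DMSO wells with yeast and 100% = wells holding no yeast.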 As to conditions: S. cerevisiae tim10-1 ts strain growth, BacTiter-Glo, 24 h; at 20 µM; stronger effect = higher value.
For orientation: inhibition means the relative decrease from the control value, in per cent. For the compound `CNC(=O)C1CC(=O)N(Cc2ccc3c(c2)OCO3)C(=Nc2ccc(F)cc2)S1` (centres undefined), the inhibition is -3.7% (inactive). Next, `CCn1c(CNc2ccc(OC)cc2)nnc1SCC(=O)c1ccc(OC)cc1`: 25.4% (inactive). Under `CCCCN(C)CCNC(=O)C1CCCN(S(=O)(=O)c2cccc3nsnc23)C1` (centres undefined) stands 8.01% (inactive). Next, `O=C(CS(=O)(=O)c1ccccc1)Nc1ccc(S(=O)(=O)Nc2ccccn2)cc1`: 0.086% (inactive); `CCOC(=O)C1=C(C)c2ccccc2OC1C(=O)OCC` (centres undefined): 9.8% (inactive); `Cc1ccccc1OCC(=O)Nc1ccc2c(c1)ncn2C`: 5.78% (inactive). Turning to `CCOC(=O)N1CCC(N(CCOC)C(=O)Nc2ccc(C)c(C)c2)CC1`, the inhibition is 26.7% (inactive). Under `O=C(c1cccc(C(=O)N2CCN(c3ccc(F)cc3)CC2)c1)N1CCN(c2ccc(F)cc2)CC1` stands 40.1% (active). Under `COCCOC(=O)C1=C(C)N=c2s/c(=C\c3cccs3)c(=O)n2C1c1cccs1` (centres undefined) stands 15.4% (inactive); under `COc1cc(C(=O)NCC(=O)NCCSc2ccc(Br)cc2)cc(OC)c1OC`, 9.46% (inactive); under `COc1ccc2c(c1)c(C(=O)N/N=C/c1cccs1)c(C)n2C`, 44.8% (active). Next, `O=C(Nc1cccc(O)c1)c1ccc(C(=O)c2ccccc2)o1`: 6.57% (inactive); `Cc1ccc(CC(=O)Nc2cccc(C#N)c2)cc1`: 22.1% (inactive). On to `COC(=O)c1c(NC(=O)C(=O)N2CCCCC2)sc2c1CC(C)(C)OC2`, for which the inhibition was 8.07% (inactive). Under `Cc1ccccc1OCC(=O)Nc1ccc(S(=O)(=O)N2CCOCC2)cc1` stands 37.4% (inactive); under `COc1cccc(Cn2cnc3c([N+](=O)[O-])c(C)c(C)cc32)c1`, 41% (active). Under `O=C(Nc1cccc2cccnc12)c1cccc(Cl)c1` stands 20.4% (inactive); under `Cc1cc(C)c(NC(=O)CN2C(=O)NC(Cc3ccccc3)C2=O)c(C)c1` (centres undefined), -9.44% (inactive); under `CCn1c(COc2c(C)cccc2C)nnc1SCc1nc2ccccc2c(=O)[nH]1`, 40.2% (active). Under `Cc1cc(/C=C2/SC(=O)N(CC(=O)N3CCCC3)C2=O)ccc1N1CCOCC1` stands 3.32% (inactive).

Turning to `O=C(CCc1ccccc1)NNC(=O)COc1ccc(Cl)cc1`, the inhibition is 0.762% (inactive).

As for `COCC1CCN(C(=O)C2CCC(=O)N(CC3CCCCC3)C2)CC1` (centres undefined), the inhibition was -9.11% (inactive). Take `Cc1nc2sc(C(=O)c3ccccc3)c(N)c2c2c1CCCC2`: the inhibition was 42.2% (active). Under `CC1CN(C(=O)c2ccc([N+](=O)[O-])s2)CC(C)O1` (centres undefined) stands 17.2% (inactive).

For `COc1ccccc1CNC(=O)CCCN1C(=O)NC2(CCCC2)C1=O`, the inhibition is 6.1% (inactive). Under `Cc1ccc(-c2csc(-c3cc(C)on3)n2)cc1` stands 11.2% (inactive). As for `O=C(CCn1nnnc1CN1CCOCC1)N1CCC(c2ccccc2Cl)C1` (centres undefined), the inhibition is 15.3% (inactive). `CCOC(=O)N1CCC(N2Cc3cccc(C(=O)Nc4c(C)cccc4CC)c3C2=O)CC1`: the inhibition is 51% (active).

On to `C#C[C@]1(O)CC[C@H]2[C@@H]3CCC4=CC(=O)CC[C@@H]4[C@H]3CC[C@@]21CC`, for which the inhibition was 12.4% (inactive). Under `CCN(CC(=O)NCc1cccs1)c1nnnn1-c1ccccc1` stands -19.2% (inactive); under `COc1ccc(S(=O)(=O)c2c[nH]c(=S)[nH]c2=O)cc1Cl`, -8.62% (inactive).

With `O=C(CSc1nnc(CN2CCCC2)n1-c1ccc(F)cc1)c1ccc2c(c1)OCO2`, the inhibition was 14.8% (inactive). Next, `CS(=O)(=O)N(CC(=O)Nc1ccc(Cl)c(Cl)c1)C1CCCCC1`: 35.1% (inactive); `CCCCC(=O)Nc1nc(C)c(-c2csc(Nc3ccc(Cl)cc3)n2)s1`: 42.5% (active); `CCOC(=O)Cc1csc(NC(=O)COc2ccc3c(C)cc(=O)oc3c2)n1`: 11.9% (inactive). Under `COc1ccc(-c2nnc(SCC(=O)NC3CCCCC3)o2)cc1OC` stands 17% (inactive); under `COc1ccc(CC(=O)N[C@@H]2c3cc(OC)c(OC)cc3C[C@H]2OCc2ccccc2)cc1`, 15.2% (inactive); under `CCC1CCCCN1CCCNC(=O)c1cc2c(Cl)nc3ccccc3c2s1` (centres undefined), 32.7% (inactive). Under `COC(=O)C1(CCSC)NC(c2ccc(OC)cc2OC)C2C(=O)N(c3cccc(C(C)=O)c3)C(=O)C21` (centres undefined) stands 8.92% (inactive); under `CCC(C)(C)n1nnnc1C(c1cccs1)N1CCN(c2nc3ccccc3s2)CC1` (centres undefined), 36.1% (inactive); under `CC(NC(=S)Nc1ccccc1)C1COc2ccccc2O1` (centres undefined), 44.1% (active).

`Cc1cccnc1NC(=O)c1cccc(S(=O)(=O)N2CCN(c3ccc(F)cc3)CC2)c1`: the inhibition is 23.8% (inactive). Under `Cc1ccc(-c2csc(NC(=O)C3=COCCO3)n2)cc1C` stands 40.5% (active).

In the case of `O=S(=O)(Nc1ccc(O)c2ccccc12)c1ccc(OC(F)(F)F)cc1`, the inhibition is 42.5% (active).

Regarding `COc1ccc(CCNC(=O)c2ccc(CS(=O)(=O)c3ccc(Br)cc3)o2)cc1OC`, the inhibition was 24.5% (inactive). As to `Cc1ccccc1NC(=S)NC(=O)Cc1ccc(Cl)cc1`, the inhibition was 22.6% (inactive). Turning to `O=c1nc(N2CCOCC2)nc2n1CCO2`, the inhibition was -13.4% (inactive).

For the compound `Cc1ccc([N+](=O)[O-])c(OCCCNCC(C)O)c1` (centres undefined), the inhibition is 2.12% (inactive). Next, `Cc1ccc(C)c(N2CCN(C(=O)CCCCCn3c(=S)[nH]c4ccc(N5CCOCC5)cc4c3=O)CC2)c1`: 0.092% (inactive); `Cc1cc([N+](=O)[O-])c(-c2ccc(/C=N/n3cnnc3)o2)cc1Cl`: 16.2% (inactive). `CCn1cc(C(=O)Nc2cc(C)ccc2C)c(=O)c2ccc(C)nc21`: the inhibition was 6.54% (inactive). Under `CCC1(CC)NC(=O)N(Cc2nc3ccccc3s2)C1=O` stands 9.64% (inactive). Next, `CC(C)CN(C(=O)COC(=O)c1ccc(Cl)c(N)c1)c1c(N)n(Cc2ccccc2)c(=O)[nH]c1=O`: 2.64% (inactive). Next, `CCOC(=O)c1ccc(N2C(=O)CC(N3CCN(C(=O)c4ccccc4)CC3)C2=O)cc1` (centres undefined): 20% (inactive); `N/C(=N\S(=O)(=O)c1cc(C(F)(F)F)cc(C(F)(F)F)c1)c1cccs1`: 5.1% (inactive).

As for `Cc1cnc(CN(C)C(=O)CC2C(=O)NCCN2Cc2cccc(F)c2F)[nH]1` (centres undefined), the inhibition is 0.623% (inactive). Consider `CCC(C)Cn1c(O)cc2nn(-c3nc4ccccc4s3)c(=O)c-2c1C` (centres undefined), for which the inhibition was 0.194% (inactive). Next, `COc1cccc(CNCc2ccc3c(c2)OCO3)c1`: -13% (inactive). Next, `CC(C)C(=O)Nc1ccc2c3c(cccc13)CC2`: -15.9% (inactive). Under `COc1ccc(S(=O)(=O)Nc2ccc(O)c(Sc3nc4ccccc4s3)c2)cc1` stands 44.6% (active). As to `Fc1ccccc1/C=C1\CCCC2=C1Nc1ncnn1C2c1ccccc1F` (centres undefined), the inhibition was 40.1% (active). With `CCC(=O)Nc1nc(C)c(C(=O)Nc2cccc(Cl)c2)s1`, the inhibition is 2.36% (inactive). Under `O=C(CC1(O)C(=O)N(CN2CCOCC2)c2ccccc21)c1ccccc1` (centres undefined) stands 15.9% (inactive). Take `O=C(/C=C/c1ccccc1)N/C(=C/c1ccccc1)C(=O)Nc1ccccc1O`: the inhibition was 32.3% (inactive). Under `O=C(NCc1ccco1)c1nc2ncccn2n1` stands 1.9% (inactive); under `CC(C)C(OC(=O)c1cccs1)C(=O)NC1CCCCC1` (centres undefined), 14.5% (inactive); under `O=C(CSc1ccc2nnc(-c3ccccc3)n2n1)N1CCCc2ccccc21`, -0.717% (inactive). Next, `C=CS(=O)c1sc(Cl)c(N2CCOCC2)c1[N+](=O)[O-]` (centres undefined): 79.3% (active). For the compound `CCc1nc2sc(C(=O)O)c(N)c2c2c1CCCC2`, the inhibition is -71.8% (inactive). Next, `O=C(O)c1cccc(NC(=S)N/N=C/c2c[nH]c3ccccc23)c1`: 19% (inactive). Under `COc1ccc(N2CCN(C(=O)CCSCc3ccccc3F)CC2)cc1` stands 40.2% (active); under `Cc1onc(C(=O)NCc2ccc(F)cc2)c1[N+](=O)[O-]`, 5.1% (inactive); under `Cc1nc(/N=C(\N)NC(=O)NC2CCCCC2)nc2ccccc12`, -11.5% (inactive). Next, `CN(C)S(=O)(=O)c1ccc(C(=O)NCC2(N3CCOCC3)CCCCC2)cc1`: -9.36% (inactive).

With `Nc1ccc(-c2nnc(-c3ccccc3)o2)cc1`, the inhibition is -11.5% (inactive). Next, `CSC(=S)N/N=C/c1c[nH]c2ccccc12`: 54.2% (active). Next, `COCCNC(=S)N/N=C/c1c(C)[nH]c2ccccc12`: 16.2% (inactive).

Turning to `CCc1ccccc1NC(=O)CCOc1ccccc1`, the inhibition is 11.8% (inactive). `Cn1sc(=O)c2cc(S(=O)(=O)NC3CC3)ccc21`: the inhibition is 22.8% (inactive). In the case of `COc1ccc(NC(=O)CN(C)C(=O)c2n[nH]c3ccccc23)cc1`, the inhibition is 9.05% (inactive). Next, `Cc1ccc(NC(=O)CN2CCC3(O)CCCCC3C2c2ccc3c(c2)OCO3)c(C)c1` (centres undefined): 45.2% (active); `CC(=O)N1CCN(CC(=O)Nc2ccc(SC(F)F)cc2)CC1`: -0.192% (inactive). Turning to `O=C(CN1CCN(c2ncc(C(F)(F)F)cc2Cl)CC1)Nc1ccc2c(c1)OCO2`, the inhibition was 28.8% (inactive).

`Cc1ccccc1C1=N/C(=C/c2cccnc2)C(=O)O1`: the inhibition is 31.3% (inactive).

Turning to `Cc1cccc(C(=O)OC(C)C(=O)NC2CCCc3ccccc32)c1O` (centres undefined), the inhibition is 14.7% (inactive). Regarding `CC(=O)NS(=O)(=O)c1ccc2c(c1)Cc1cc(S(=O)(=O)NC(C)=O)ccc1-2`, the inhibition is -1.53% (inactive). Next, `Cc1[nH]c2ccccc2c1C(=O)COC(=O)c1c(-c2ccccc2)noc1C`: 52.3% (active); `CCOC(=O)c1ccc(NNC(C)=O)c([N+](=O)[O-])c1`: 9.84% (inactive); `CCN(CC)C(=O)Oc1ccc(OC(=O)N(CC)CC)cc1`: 32.3% (inactive).

In the case of `Cc1cccn2c(=O)c3cc(C(=O)NC4CCCCC4)sc3nc12`, the inhibition is 19.7% (inactive). `COc1ccc(NC(=O)/C(C#N)=C\c2cc(OC)c(OCc3ccc(C(=O)O)cc3)cc2Br)cc1`: the inhibition was 26.4% (inactive). On to `O=C(COC(=O)c1ccncc1)c1ccccc1`, for which the inhibition is 22.8% (inactive). For `Cc1ccsc1C(=O)OCC(=O)c1cc(C)n(CC2CCCO2)c1C` (centres undefined), the inhibition was 33% (inactive). Under `CCC(C)(C)NC(=O)C(c1ccc(OC)cc1)N(C(=O)CCC(=O)Nc1cc(C)on1)c1ccc(OC)cc1OC` (centres undefined) stands 6.97% (inactive).
